# MCF10A rerep: A quantitative high throughput screen for small molecules that induce DNA re-replication in MCF 10a normal breast cells; MCF 10A DNA re-replication, Hoechst nuclear intensity, 48 h; 350,000 compounds, 2.9% hits; Potency, µM (doses to about 46.1 µM), inactives show at the top dose activity, positive = re-replication, most hits filed as activators; also: % of control where 0% means no effect; nearly all actives have a fitted effect of over 50% in size
# HT1080 IDH1KD tx: qHTS for induction of synthetic lethality in tumor cells producing 2HG: qHTS for the HT-1080-IDH1KD cell line; HT-1080 IDH1 knockdown viability, ATP luminescence, 48 h; Potency, µM (series often up to 46.1 µM), inactives show at the highest dose activity, negative = toxicity, actives largely listed as cytotoxic; 360,000 compounds, 2% hits; AID 686971, 2013;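 also: 0% = DMSO wells and -100% = cell-free medium wells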
#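 CellTiter-Glo luminescence after 48 h compound exposure at 37 degrees C of IDH1-knockdown HT-1080 cells in 5% FBS RPMI. %Activity scaled between DMSO wells and cell-free media wells, with curves fitted and assigned curve classes.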
# KB-3-1 cytotox: qHTS assay for MDR1-selective chemotherapeutics: Primary screen using the parental adenocarcinoma cell KB-3-1; KB-3-1 viability, CellTiter-Glo ATP luminescence, 72 h; Potency, µM (highest dose often 46.1 µM), usual class: cytotoxic; 400,000 compounds, 1.4% hits; AID 1347075, 2019; also: % is scaled to controls: 0 for no effect and ±100 for the full control effect; nearly all actives have a fitted effect of over 60% in size
#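 Viability of parental KB-3-1 cells, measured by CellTiter-Glo luminescence, followed a 72 h incubation at 37 °C with pinned compounds in phenol-red-free DMEM containing 10% FBS.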
# KB-V1 MDR tox: qHTS assay for MDR1-selective chemotherapeutics: Primary screen using the drug-selected MDR subline cells KB-V1 | AID 1347076, 2019 | KB-V1 MDR cells viability, CellTiter-Glo, 72 h | 400,000 compounds, 3.4% hits | Potency, µM (doses to about 46.1 µM), actives largely listed as cytotoxic; also: % is scaled to controls: 0 for no effect and ±100 for the full control effect; nearly all actives have a fitted effect of over 60% in size
#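 Potencies derive from concentration-effect curves fitted to normalized luminescence (CellTiter-Glo) of KB-V1 cells treated for 72 h at 37 degrees C in phenol-red-free DMEM containing 10% FBS.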
# SW480 rerep: A quantitative high throughput screen for small molecules that induce DNA re-replication in SW480 colon adenocarcinoma cells. Potency, µM (highest dose often 46.1 µM), without a hit: at the highest dose re-replication activation, hits mostly activators. 340,000 compounds, 1.8% hits. SW480 DNA re-replication, Hoechst DNA content imaging, 48 h. AID 624297, 2012; also: % of control where 0% means no effect; nearly all actives have a fitted effect of over 55% in size
#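 Image-based read-out: total Hoechst fluorescence of nuclei (405 nm excitation, 500-530 nm emission), with hits raising the fraction of high-intensity nuclei. SW480 colon cells incubated 48 hr with compounds at 37 C.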
# HT1080-NT tox: qHTS for induction of synthetic lethality in tumor cells producing 2HG: qHTS for the HT-1080-NT fibrosarcoma cell line; Potency, µM (series often up to 46.1 µM), for the others: at the top dose activity, negative = less viability, hits mostly cytotoxic; 360,000 compounds, 1.6% hits; AID 686970, 2013; HT-1080-NT fibrosarcoma viability, CellTiter-Glo ATP luminescence, 48 h;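 also: NT is the 2HG producing partner of a matched IDH1 knockdown line; 0% = DMSO-treated cells and -100% = media-only wells without cells; nearly all actives have a fitted effect of over 55% in size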
#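 A 48-hour cytotoxicity screen used HT-1080-NT cells plated 2 hours before compound delivery. ATP-based CellTiter-Glo luminescence measured viability, normalized to DMSO and no-cell controls.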
# Starred values were filed as active, the others as inactive; i = inactive; ? = inconclusive; · = not tested or not shown; [ ] = another dose, or the depositor's remark. In the library only some 7.9% were active in any assay of this set; here they are far more common. Calls follow the shape of the dose curve; as a rule, active = well fitted curve in the direction sought with a large enough effect; inconclusive = small, poorly fitted or top-dose-only effect, or another doubt; inactive = no such curve, though single readings can be large; an effect the other way counts as inactive or inconclusive. Potency is read from the fitted curve at half-maximal effect.
SMILES,MCF10A rerep,HT1080 IDH1KD tx,KB-3-1 cytotox,KB-V1 MDR tox,SW480 rerep,HT1080-NT tox
COc1ccc(C(=O)Nc2ccccc2C(=O)N/N=C/c2ccncc2)cc1OC,2%,26µM*,?,?,-83%,26µM*
CCOC(=O)C(C)Oc1cccc2c(=O)n(CC(=O)NCc3ccco3)ccc12 (configuration not stated),?,1.6µM*,0.73µM*,i,1.3µM*,?
O=C1/C(=C/c2cccnc2)SC(=S)N1Cc1ccco1,?,?,13µM*,21µM*,?,-18%
CCOCCCN(C(=O)c1ccco1)C(C(=O)NC1CCCC1)c1cccc(OC)c1OC (configuration not stated),-5%,-11%,i,16µM*,?,1%
Cc1ccc2oc(-c3cccc(NC(=S)NC(=O)/C=C/c4ccco4)c3)nc2c1,9.2µM*,?,?,?,?,?
Cc1ccc(C)c(NC(=O)C(Sc2ncnc3ccccc23)c2ccccc2)c1 (configuration not stated),?,3%,i,16µM*,14%,-5%
Cc1ccc(-c2[nH]ncc2/C=N/n2c(COc3ccccc3)nc3ccccc3c2=O)cc1,18µM*,?,?,?,?,?
CCOC(=O)c1cccc(NS(=O)(=O)c2cc(Br)cc3c2N(C(=O)C2CC2)CC3)c1,·,·,21µM*,i,·,·
COC(=O)C(C#N)C(=C1C(=O)CC(C)(C)CC1=O)c1ccc(O)cc1 (configuration not stated),-1%,-3%,i,i,-2%,-4%
O=c1sc(/C=N/Nc2ccccc2)c(Cl)n1Cc1ccccc1,?,13µM*,i,i,14%,15µM*
O=C(CSc1nnc(-c2ccncc2)o1)NC1C2CC3CC(C2)CC1C3 (configuration not stated),3%,-7%,i,?,-4%,-4%
CC1(C)COC(c2ccccc2Cl)OC1,-37%,8%,i,i,-8%,8%
CCN(CC)S(=O)(=O)c1cccc(NC(=O)c2ccc(Br)cc2)c1,8%,-7%,i,6.5µM*,3%,-9%
CC[n+]1c(/C=C/c2c[nH]c3ccccc23)ccc2cc(C)ccc21,-5%,18µM*,9.2µM*,i,-16%,29µM*
COc1cc(CN2CCCC(CO)(Cc3cccc(Cl)c3)C2)cc2c1OCO2 (configuration not stated),18%,16µM*,i,i,0%,?
COCc1nc(-c2cc(OC)c(OC)c(OC)c2)no1,663%[0.0737 µM],13%,i,i,3%,2%
O=C(c1ccc(OC2CCN(Cc3ccc(C(F)(F)F)cc3)CC2)cc1)N1CCCCC1,?,16%,i,i,-2%,13%
C=C1C[C@H]2[C@@H]3C=C(C)C4=CC(=O)CC[C@]4(C)[C@H]3CC[C@]2(C)[C@@]1(OC(C)=O)C(C)=O,9%,-4%,i,?,-10%,2%
CSc1ccc(-c2cc3c(c4c2ccn4C)C2CCC3C2)cc1 (configuration not stated),·,2%,i,i,·,-4%
CCOC(=O)c1cnc2c(c(C)nn2C)c1Oc1ccc(Cl)cc1,16%,-27%,?,3.3µM*,2%,-22%
Cc1ccc(-n2nc(C)c3c(C)c(CCC(=O)NCc4ccccc4)c(C)nc32)cc1,-2%,4%,i,i,0%,-1%
COc1cc(/C=C(/C#N)C(=O)NCCc2c[nH]c3ccccc23)ccc1OCc1ccccc1F,5.2µM*,-8%,?,?,3.3µM*,-2%
Cc1nnc(SCc2cc(=O)[nH]c(/N=C(\N)Nc3ccccc3Sc3ccccc3)n2)s1,4%,0%,i,i,-7%,7%
CN1CCN(C(=O)CCN2C(=O)/C(=C/c3ccc(F)cc3)SC2=S)CC1,?,-10%,21µM*,i,-2%,-7%
O=C(NC1CCCCC1)c1cc(S(=O)(=O)N2CCN(c3ccccc3)CC2)ccc1Cl,0%,-1%,i,i,3%,?
SMILES,MCF10A rerep,HT1080 IDH1KD tx,KB-3-1 cytotox,KB-V1 MDR tox,SW480 rerep,HT1080-NT tox
O=C(COc1ccccc1Cl)NCc1nc(-c2ccccc2)no1,7%,-5%,i,?,-10%,-1%
COc1ccc(CNC(=O)C(c2ccncc2)N(C(=O)Cc2cccs2)c2ccc(C)cc2)cc1 (configuration not stated),?,-10%,i,?,-1%,-6%
CCOc1ccc(S(=O)(=O)c2c(C(=O)c3ccc(C)c(C)c3)cnc3ccccc23)cc1,·,·,i,i,·,·
COc1ccc(S(=O)(=O)Nc2cccc(SC)c2)cc1OC,-3%,-29%,23µM*,7.3µM*,-6%,-25%
Cc1sc(NC(=O)CCS(=O)(=O)c2ccccc2)c(C#N)c1C,7%,-7%,?,?,0%,7%
COCCN(C(=S)Nc1ccc(OC)c(Cl)c1)C1CCN(C(C)C)CC1,-10%,2%,i,i,-2%,9%
CCCc1nc2sc(C(=O)OCC)c(N)c2c2c1COC(C)(C)C2,3.3µM*,-18%,i,i,23%,-6%
Cc1cccc(N=Nc2c(N)n[nH]c2-c2ccc(Cl)cc2)c1,?,?,i,i,12%,?
COc1ccc(-c2noc(-c3ccc4c(c3)OCO4)n2)cc1,-2%,21%,i,i,-4%,29%
O=C1CCCCC1Oc1ccc2ccc(=O)oc2c1 (configuration not stated),5%,5%,i,i,-1%,16%
Cc1nc(-c2ccccc2)nc2n[nH]c(N)c12,?,12%,i,?,-55%,11%
CC(C)NC(=O)NC(=O)COC(=O)CCOc1ccccc1,-1%,-8%,i,i,-10%,0%
COc1ccc(CCNC(=O)COc2cc(C)cc3oc(=O)cc(C)c23)cc1OC,0%,15%,i,i,-1%,13%
COc1ccc(CCNc2ncnc3c2cnn3-c2cc(Cl)ccc2C)cc1,·,·,i,?,·,·
COc1ccc(CNCC(=O)Nc2ccccc2-n2cccc2)cc1,?,?,?,?,21µM*,?
COc1ccc(-c2[nH]ncc2N=Nc2ccccc2)cc1,9%,16µM*,?,?,?,16µM*
COc1cccc(C2CC(c3ccc(C)cc3)=NN2C(=O)c2ccccc2F)c1OC (configuration not stated),11%,-11%,?,?,?,-26%

# Source: PubChem
